Source: PubChem BioAssay (EPA / NIEHS)
Calls of active or inactive are those of the source. How the source made its calls: active means hit-call score of the fitted dose curve at least 0.9, where 1 is the maximum; inactive means score below 0.9.

Key:
Conditions in all cases: mRNA level, 48 h; actives raise or lower the signal
[1] = read-out: ABC Transporter (ABCB11), ABCB11 (gene 8647); experiment: LTEA_HepaRG_ABCB11: Life Technologies and Expression Analysis (LTEA) Assay for ABC Transporter (ABCB11) using HepaRG (AID 2283463)
Outline: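 HepaRG, 48 h exposure, 8-pt half-log CRC top 100 uM, 0.5% DMSO vehicle, duplicates. Readout: TaqMan qRT-PCR of ABCB11 mRNA, housekeeping-normalized (ACTB/GAPDH/POLR2A). Bidirectional fit vs DMSO baseline.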

[2] = read-out: ABC Transporter (ABCC2), ABCC2 (gene 1244); experiment: LTEA_HepaRG_ABCC2: Life Technologies and Expression Analysis (LTEA) Assay for ABC Transporter (ABCC2) using HepaRG (AID 2283464)
Outline: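 Endpoint is ABCC2 transcript level from qRT-PCR, normalized to three housekeeping genes and fitted bidirectionally relative to DMSO. Human HepaRG cells received test chemical for 48 h at up to 100 uM (8 points, half-log steps, 0.5% DMSO), duplicate wells.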

[3] = read-out: Broad substrate specificity ATP-binding cassette transporter ABCG2 (Homo sapiens) (UniProt Q9UNQ0); experiment: LTEA_HepaRG_ABCG2: Life Technologies and Expression Analysis (LTEA) Assay for ABC Transporter (ABCG2) using HepaRG (AID 2283465)
Outline: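 HepaRG, 48 h exposure, 8-pt half-log series from 100 uM, 0.5% DMSO vehicle, duplicates. Readout: ABCG2 transcript by qRT-PCR (Fluidigm array), housekeeping-normalized; bidirectional curve fit relative to DMSO baseline.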

[4] = read-out: ATP-citrate lyase (ACLY), ACLY (gene 47); experiment: LTEA_HepaRG_ACLY: Life Technologies and Expression Analysis (LTEA) Assay for ATP-citrate lyase (ACLY) using HepaRG (AID 2283466)
Outline: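 qRT-PCR readout of ACLY transcript after 48 h chemical treatment of HepaRG cells; expression normalized to three housekeeping genes. Eight-point half-log series, highest 100 uM, 0.5% DMSO vehicle. Gain or loss fitted against DMSO baseline.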

[5] = read-out: Peroxisomal acyl-coenzyme A oxidase 1 (ACOX1) gene, ACOX1 (gene 51); experiment: LTEA_HepaRG_ACOX1: Life Technologies and Expression Analysis (LTEA) Assay for Peroxisomal acyl-coenzyme A oxidase 1 (ACOX1) gene using HepaRG (AID 2283467)
Outline: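 HepaRG, 48 h chemical exposure, 8-pt half-log series from 100 uM top, 0.5% DMSO vehicle, duplicates. Readout: ACOX1 mRNA by Fluidigm qRT-PCR, housekeeping-normalized; bidirectional fit vs DMSO baseline.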

[6] = read-out: Alkaline Phosphatase, Placental (ALPP) gene, ALPP (gene 250); experiment: LTEA_HepaRG_ALPP: Life Technologies and Expression Analysis (LTEA) Assay for Alkaline Phosphatase, Placental (ALPP) gene using HepaRG (AID 2283468)
Outline: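 ALPP transcript level, measured by qRT-PCR and normalized to three housekeeping genes (ACTB, GAPDH, POLR2A), after 48 h dosing of differentiated HepaRG in serum-free induction medium. Top concentration 100 uM with half-log dilutions (8 points, 0.5% DMSO, duplicates); bidirectional fitting relative to DMSO.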

[7] = read-out: Bcl-2 (BAD) gene, BAD (gene 572); experiment: LTEA_HepaRG_BAD: Life Technologies and Expression Analysis (LTEA) Assay for Bcl-2 (BAD) gene using HepaRG (AID 2283469)
Outline: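 HepaRG, 48 h exposure, 8-pt half-log curve from 100 uM in 0.5% DMSO, duplicates. Readout: TaqMan qRT-PCR for BAD mRNA, housekeeping-normalised (ACTB/GAPDH/POLR2A); gain or loss fitted against DMSO baseline.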

[8] = read-out: Bcl-2 (BAX) gene, BAX (gene 581); experiment: LTEA_HepaRG_BAX: Life Technologies and Expression Analysis (LTEA) Assay for Bcl-2 (BAX) gene using HepaRG (AID 2283470)
Outline: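 Human HepaRG cells treated in duplicate for 48 h across eight concentrations (max 100 uM, 0.5% DMSO); BAX expression measured by qRT-PCR.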

[9] = read-out: adenosine kinase (ADK) gene, ADK (gene 132); experiment: LTEA_HepaRG_ADK: Life Technologies and Expression Analysis (LTEA) Assay for adenosine kinase (ADK) gene using HepaRG (AID 2283471)
Outline: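 Differentiated HepaRG cells dosed 48 h in serum-free induction medium, 0.5% DMSO vehicle, eight half-log concentrations from 100 uM, in duplicate. ADK mRNA by TaqMan qRT-PCR normalised to ACTB, GAPDH, POLR2A; bidirectional fit versus DMSO.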

[10] = read-out: Alpha-fetoprotein (AFP) gene, AFP (gene 174); experiment: LTEA_HepaRG_AFP: Life Technologies and Expression Analysis (LTEA) Assay for Alpha-fetoprotein (AFP) gene using HepaRG (AID 2283472)
Outline: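 Measures AFP mRNA change in HepaRG after 48 h chemical exposure (8 half-log concentrations, highest 100 uM, 0.5% DMSO). Fold change relative to DMSO, fitted in both directions.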

BCL2L11 (gene 10018) = experiment: LTEA_HepaRG_BCL2L11: Life Technologies and Expression Analysis (LTEA) Assay for Bcl-2 (BCL2L11) gene using HepaRG (AID 2283473)
Outline: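 BCL2L11 transcript levels are measured by Fluidigm qRT-PCR, normalized to three housekeeping genes. HepaRG cultures were plated 48 h, then treated 48 h with test chemical (top 100 uM, half-log, 0.5% DMSO vehicle); curves were fitted bidirectionally against DMSO.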

[11] = read-out: Apolipoprotein A-V (APOA5) gene, APOA5 (gene 116519); experiment: LTEA_HepaRG_APOA5: Life Technologies and Expression Analysis (LTEA) Assay for Apolipoprotein A-V (APOA5) gene using HepaRG (AID 2283474)
Outline: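 APOA5 transcript levels were quantified by qRT-PCR, normalized to three housekeeping genes, after 48 h chemical treatment of HepaRG cells (8 points, 100 uM maximum, half-log steps, 0.5% DMSO). Curves fitted in both directions against vehicle.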

[12] = read-out: Bcl-2 (BID) gene, BID (gene 637); experiment: LTEA_HepaRG_BID: Life Technologies and Expression Analysis (LTEA) Assay for Bcl-2 (BID) gene using HepaRG (AID 2283476)
Outline: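 Assay used HepaRG hepatic cells treated 48 h in serum-free medium with half-log dilutions from 100 uM. Endpoint: BID mRNA, qRT-PCR, normalized to ACTB/GAPDH/POLR2A.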

Caspase-3 (Homo sapiens) = Caspase-3 (Homo sapiens) (UniProt P42574); experiment: LTEA_HepaRG_CASP3: Life Technologies and Expression Analysis (LTEA) Assay for cysteine-aspartic acid protease (CASP3) using HepaRG (AID 2283477)
Chain of Caspase-3 (Homo sapiens) (P42574 whole entry, looked up): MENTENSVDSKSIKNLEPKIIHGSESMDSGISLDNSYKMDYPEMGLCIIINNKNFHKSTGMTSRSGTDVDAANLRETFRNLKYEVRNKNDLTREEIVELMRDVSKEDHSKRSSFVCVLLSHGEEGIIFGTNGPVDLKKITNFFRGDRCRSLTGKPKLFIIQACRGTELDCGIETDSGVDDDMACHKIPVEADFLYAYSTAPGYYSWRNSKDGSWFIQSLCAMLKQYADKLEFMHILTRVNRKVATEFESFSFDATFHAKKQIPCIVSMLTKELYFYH
Outline: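 Expression of CASP3 was quantified by TaqMan qRT-PCR against three housekeeping genes (ACTB, GAPDH, POLR2A), bidirectionally versus 0.5% DMSO. HepaRG cultures received compounds in duplicate, top 100 uM with half-log steps, for 48 h in serum-free induction medium.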

[13] = read-out: Cytochrome P450 (CYP1A2), CYP1A2 (gene 1544); experiment: LTEA_HepaRG_CYP1A2: Life Technologies and Expression Analysis (LTEA) Assay for Cytochrome P450 (CYP1A2) using HepaRG (AID 2283479)
Outline: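 CYP1A2 transcript measured by TaqMan qRT-PCR against three housekeeping genes after 48-hour chemical exposure of HepaRG cells. Eight-point half-log series topping at 100 uM in 0.5% DMSO, duplicates; gain or loss fitted relative to vehicle.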

[14] = read-out: cysteine-aspartic acid protease (CASP8), CASP8 (gene 841); experiment: LTEA_HepaRG_CASP8: Life Technologies and Expression Analysis (LTEA) Assay for cysteine-aspartic acid protease (CASP8) using HepaRG (AID 2283480)
Outline: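 qRT-PCR readout of CASP8 mRNA, normalized to three housekeeping genes, after 48 h chemical exposure of HepaRG cells; 8-point half-log series, top 100 uM, 0.5% DMSO vehicle. Bidirectional curve fitting against DMSO baseline.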

[15] = read-out: Cytochrome P450 (CYP2B6), CYP2B6 (gene 1555); experiment: LTEA_HepaRG_CYP2B6: Life Technologies and Expression Analysis (LTEA) Assay for Cytochrome P450 (CYP2B6) using HepaRG (AID 2283481)
Outline: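 CYP2B6 transcript level quantified by qRT-PCR against three housekeeping genes, fitted bidirectionally relative to DMSO. HepaRG cultures received chemicals for 48 h, 8-point half-log series from 100 uM in 0.5% DMSO, duplicate wells, serum-free induction medium.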

[16] = read-out: Cytochrome P450 2C19 (Homo sapiens) (UniProt P33261); experiment: LTEA_HepaRG_CYP2C19: Life Technologies and Expression Analysis (LTEA) Assay for CYP2C19 using HepaRG (AID 2283482)
Outline: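 CYP2C19 transcript levels by qRT-PCR, normalized to three housekeeping genes, in HepaRG cells after 48 h chemical exposure. Eight-point half-log series topping at 100 uM, 0.5% DMSO vehicle. Increases and decreases both fitted against DMSO.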

CYP2C8 (gene 1558) = experiment: LTEA_HepaRG_CYP2C8: Life Technologies and Expression Analysis (LTEA) Assay for CYP2C8 using HepaRG (AID 2283483)
Outline: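 HepaRG (human liver line), 48 h chemical exposure, 8-pt half-log series from 100 uM, 0.5% DMSO vehicle. Readout: CYP2C8 transcript by qRT-PCR, housekeeping-normalized. Bidirectional fit vs DMSO baseline.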

CYP2C9 (gene 1559) = experiment: LTEA_HepaRG_CYP2C9: Life Technologies and Expression Analysis (LTEA) Assay for CYP2C9 using HepaRG (AID 2283484)
Outline: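 HepaRG, 48 h dosing, 8-pt half-log series, top 100 uM, 0.5% DMSO vehicle. Read-out: CYP2C9 transcript by TaqMan qRT-PCR, housekeeping-normalized (ACTB/GAPDH/POLR2A). Gain or loss fitted vs DMSO baseline.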

Measured: AC50

Chain of Broad substrate specificity ATP-binding cassette transporter ABCG2 (Homo sapiens) (Q9UNQ0 whole entry, looked up): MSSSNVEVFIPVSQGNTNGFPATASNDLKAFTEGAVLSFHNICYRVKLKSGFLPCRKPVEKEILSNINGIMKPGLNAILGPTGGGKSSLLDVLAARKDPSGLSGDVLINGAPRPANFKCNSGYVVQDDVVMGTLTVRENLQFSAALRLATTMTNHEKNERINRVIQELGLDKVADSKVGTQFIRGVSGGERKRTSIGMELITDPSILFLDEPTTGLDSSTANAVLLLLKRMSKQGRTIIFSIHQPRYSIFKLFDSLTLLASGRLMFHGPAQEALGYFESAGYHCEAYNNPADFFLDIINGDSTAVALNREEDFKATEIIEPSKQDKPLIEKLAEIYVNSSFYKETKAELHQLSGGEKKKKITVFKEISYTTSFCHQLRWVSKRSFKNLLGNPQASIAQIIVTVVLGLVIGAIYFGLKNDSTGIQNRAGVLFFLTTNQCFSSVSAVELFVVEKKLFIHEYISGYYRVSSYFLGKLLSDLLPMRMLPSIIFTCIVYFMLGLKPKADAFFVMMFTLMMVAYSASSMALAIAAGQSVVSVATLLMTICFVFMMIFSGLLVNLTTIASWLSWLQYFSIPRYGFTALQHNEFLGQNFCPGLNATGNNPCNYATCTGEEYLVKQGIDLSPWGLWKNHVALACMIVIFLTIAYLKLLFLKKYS
Chain of Cytochrome P450 2C19 (Homo sapiens) (P33261 whole entry, looked up): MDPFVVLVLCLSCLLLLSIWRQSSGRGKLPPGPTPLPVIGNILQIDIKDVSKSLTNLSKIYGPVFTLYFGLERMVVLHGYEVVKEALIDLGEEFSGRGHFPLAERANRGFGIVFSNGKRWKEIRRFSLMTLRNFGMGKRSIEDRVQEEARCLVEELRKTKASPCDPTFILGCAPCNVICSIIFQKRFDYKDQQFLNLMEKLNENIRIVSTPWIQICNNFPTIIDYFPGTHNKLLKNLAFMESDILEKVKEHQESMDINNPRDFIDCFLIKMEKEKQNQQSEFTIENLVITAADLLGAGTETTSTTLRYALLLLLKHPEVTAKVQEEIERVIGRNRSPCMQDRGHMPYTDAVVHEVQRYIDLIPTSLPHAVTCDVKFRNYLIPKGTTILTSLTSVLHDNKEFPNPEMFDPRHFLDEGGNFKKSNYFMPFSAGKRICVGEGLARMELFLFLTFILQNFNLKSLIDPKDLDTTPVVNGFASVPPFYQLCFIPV

CC(C)(c1ccccc1)c1ccc(O)c(C(C)(C)c2ccccc2)c1
active: [1] 43.1 µM | [2] 12.7 µM | [3] 36.2 µM | [5] 50 µM | [10] 68.7 µM | [11] 50 µM | [15] 11.9 µM | [16] 83.2 µM | CYP2C8 (gene 1558) 85 µM | CYP2C9 (gene 1559) 85.4 µM
inactive: all other assays above

CCOP(=S)(OCC)Oc1nc(Cl)c(Cl)cc1Cl
active: [13] 50 µM | [15] 11.4 µM | [16] 23.8 µM
inactive: all other assays above

O=C(O)C(F)(F)C(F)(F)C(F)(F)C(F)(F)C(F)(F)C(F)(F)C(F)(F)C(F)(F)C(F)(F)C(F)(F)F
active: [1] 13.7 µM | BCL2L11 (gene 10018) 47.8 µM | [13] 41.6 µM | [15] 47.8 µM | CYP2C9 (gene 1559) 47.8 µM
inactive: all other assays above

CN(C)N=O
inactive: all assays above

CCC(C)(C)c1ccc(O)c(C(C)(C)CC)c1
active: [13] 80.4 µM
inactive: all other assays above

NC(=O)O
inactive: all assays above

CC(C)(OO)c1ccccc1
active: [13] 50 µM | [15] 22.9 µM
inactive: all other assays above

CC(C)(C)CC(C)(C)c1ccc(O)cc1
active: [11] 50 µM | [12] 82.8 µM | [15] 3.33 µM
inactive: all other assays above

O=c1[nH]c(=O)[nH]c(=O)[nH]1
inactive: all assays above

CC(C)(C)c1cc(O)ccc1O
inactive: all assays above

ClC1(Cl)C2(Cl)C3(Cl)C4(Cl)C(Cl)(Cl)C5(Cl)C3(Cl)C1(Cl)C5(Cl)C24Cl (centres undefined)
active: [4] 5.15 µM | [13] 15.8 µM | [15] 0.73 µM | [16] 3.41 µM
inactive: all other assays above

O=[N+]([O-])c1ccc(O)c([N+](=O)[O-])c1
inactive: [6] | [7] | [8]
active: [1] 12.4 µM | [2] 13.3 µM | [3] 12.4 µM | [4] 4.2 µM | [5] 13.3 µM | [9] 13.3 µM | [10] 24.2 µM | BCL2L11 (gene 10018) 13.1 µM | [11] 25.3 µM | [12] 12.9 µM | Caspase-3 (Homo sapiens) 7 µM | [13] 17.2 µM | [14] 22.3 µM | [15] 16 µM | [16] 19.5 µM | CYP2C8 (gene 1558) 40.1 µM | CYP2C9 (gene 1559) 21.8 µM

O=C(O)C(F)(F)C(F)(F)C(F)(F)C(F)(F)C(F)(F)C(F)(F)F
active: [15] 24.9 µM | [16] 0.576 µM
inactive: all other assays above

Cc1ccccc1N
inactive: all assays above

Oc1cccc2cccnc12
active: [13] 7.72 µM
not listed: CYP2C9 (gene 1559)
inactive: all other assays above
